In the library only some 2.9% were active in any assay of this set; here they are far more common.
S1P4 antagonist = human S1P4 receptor antagonism; O95977; S1P4-expressing cells, antagonist mode, reporter read-out; inhibition, % at 4.98 µM; actives 0.26% (n = 220,000); in the data active means inhibition above about 29%;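 further: 0% = wells stimulated with agonist and 100% = vehicle wells without agonist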
S1P4 agonist = activates the human S1P4 receptor; O95977; AID 1509; activation, % at 4.98 µM; S1P4-expressing cell line, agonist reporter assay; actives 0.35% (n = 220,000); in the data active means activation above about 11%;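 further: 0% = DMSO vehicle and 100% = reference agonist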
HSF1 inh = HSF1 inhibition | AID 2098 | actives 0.77% (n = 300,000) | NIH3T3-HGL HSE-luciferase, MG132-induced, luminescence 8 h; stronger effect = lower value | activity change, negative = inhibition, % at 7.5 µM (by protocol);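 active means more than half of replicate wells show activity change below -50%, luminescence cut by over half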;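 further: luciferase reports HSF-1 transcriptional activity via heat shock element; 0% = median of DMSO wells and -100% = zero luminescence signal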
S1P3 antag = blocks the human S1P3 receptor; actives 0.27% (n = 170,000); CHO S1P3 NFAT-BLA reporter, FRET fluorescence, antagonist mode; Q99500; inhibition, % at 4.98 µM; AID 485;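 active means inhibition above the plate cutoff, the mean inhibition of test wells on that plate plus 3 SD, cut at about 28% in these data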;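 further: cells challenged with S1P at its EC80 of 0.8 µM; blue over green emission ratio from cleaved BLA substrate after 4 h stimulation; 0% = S1P-stimulated wells and 100% = unstimulated DMSO-only wells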
Target sequence (Q99500 whole entry, looked up): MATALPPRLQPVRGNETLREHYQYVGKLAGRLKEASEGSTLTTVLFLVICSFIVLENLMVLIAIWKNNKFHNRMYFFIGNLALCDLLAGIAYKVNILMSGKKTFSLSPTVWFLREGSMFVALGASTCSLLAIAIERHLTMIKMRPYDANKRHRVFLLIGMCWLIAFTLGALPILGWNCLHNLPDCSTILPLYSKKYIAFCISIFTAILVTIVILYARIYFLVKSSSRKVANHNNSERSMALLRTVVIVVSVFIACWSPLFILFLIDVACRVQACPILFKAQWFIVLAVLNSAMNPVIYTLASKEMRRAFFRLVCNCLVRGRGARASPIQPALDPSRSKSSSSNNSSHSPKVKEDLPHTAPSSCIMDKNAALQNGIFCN
Hsp70 activator = transcriptional activators of Hsp70; HeLa Hsp70 promoter luciferase reporter, luminescence; scaled: vehicle 0, proteasome-inhibitor control 100%; actives 0.04% (n = 200,000); activation, % at 10 µM;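 active means activation above the mean across all tested compounds plus 3 SD, cutoff set per campaign, cut at about 5.5% in these data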;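 further: 100% = MG132 at 30 µM as the positive control and 0% = DMSO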
HSF-1 act = increases HSF-1 driven luciferase reporter signal; activation, % at 9 µM; NIH3T3-HGL HSF-1 luciferase reporter, MG132, 8 h; 100% = twice DMSO control signal; actives 1.7% (n = 300,000);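 active means mean replicate activation of at least 50% with a set share of replicates each reaching 50%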;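 further: 0% = median of the neutral control wells and 100% = twice that signal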
S1P4 ag conf = human S1P4 agonism, confirmation | shares compounds with S1P4 agonist | S1P4 agonist cell-based reporter assay | activation, % at 4.98 µM | actives 7% (n = 740) | AID 1523; in the data active means activation above about 12%;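 further: 0% = vehicle and 100% = full reference agonist response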
S1P1 agonist = counter-screen for S1P4 agonists: agonists of human S1P1; shares compounds with S1P4 agonist; S1P1 agonist cell-based assay, activation; activation, % at 4.98 µM; actives 4% (n = 740); AID 1563; in the data active means activation above about 21%;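 further: 0% = vehicle wells and 100% = reference agonist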
* marks the source's active call; other numbers are inactive results; . = not tested or not shown.

SMILES | S1P4 antagonist | S1P4 agonist | HSF1 inh | S1P3 antag | Hsp70 activator | HSF-1 act | S1P4 ag conf | S1P1 agonist
COc1ccc(CCNC(=O)CSc2nc(=O)[nH]c3c2CCC3)cc1OC | . | . | -4.5 | . | . | 0.9 | . | .
Cc1csc(Sc2ccc(S(=O)(=O)N3CCCC3)cn2)n1 | -4.5 | -1.9 | -10.6 | -17.4 | -0.1 | 10.6 | . | .
Cc1ccc(C2=NS(=O)(=O)N(C)C(C(=O)NC(C)c3ccccc3)=C2)cc1 (stereo unspecified) | . | . | 4.9 | . | . | 13.1 | . | .
O=C(Nc1ccc(Oc2cccnc2)cc1)c1ccccc1Cl | 0.0 | 1.4 | . | -6.6 | -0.2 | . | . | .
N/C(=N\OC(=O)c1cccc2ccccc12)c1ccccn1 | -17.6 | 1.9 | -3.7 | 7.0 | . | 3.0 | . | .
O=C(O)COc1ccc(/C=N/n2c(COc3ccccc3)nc3ccccc3c2=O)cc1 | -3.5 | -2.2 | -1.1 | -10.7 | -0.3 | -1.3 | . | .
O=[N+]([O-])c1ccc2[nH]c3c(c2c1)CCCC3 | 5.9 | 15.1* | 4.0 | 7.8 | 0.0 | 0.1 | -3.1 | -8.9
COc1cccc(CC(NC(C)=O)C(=O)NC2CCN(c3nnnn3-c3ccccc3)CC2)c1OC (stereo unspecified) | -8.0 | -0.6 | -4.0 | -14.6 | -0.1 | 17.6 | . | .
C=CCn1c(SCC(=O)Nc2nnc(CC)s2)nnc1-c1ccco1 | -15.5 | 29.1* | -1.7 | -8.8 | -0.1 | -0.1 | -1.3 | 0.5
Cc1cc(C(=O)c2ccccc2)c(NC(=O)CCl)s1 | -17.2 | 1.5 | 20.7 | -10.6 | -0.4 | 49.5 | . | .
N#Cc1ccc(/C=C\c2nccc3c2[nH]c2ccccc23)cc1 | 15.0 | 13.4* | 8.1 | 13.2 | -0.2 | 11.5 | 8.3 | 9.6
O=S(=O)(c1ccc(Cl)cc1)N1CCN(c2nc(-c3cccs3)nc3ccccc23)CC1 | -5.4 | 15.4* | 6.9 | -14.9 | -0.5 | 0.0 | -2.5 | 5.9
CCCNc1c(NS(=O)(=O)c2ccc(OC)c(OC)c2)c(=O)oc2ccccc12 | . | . | -4.3 | . | . | 19.6 | . | .
CCOc1cc(N2CCOCC2)c(OCC)cc1NC(=O)c1cc(C)cc(C)c1 | -1.2 | 1.4 | 2.9 | -5.4 | -0.3 | 5.4 | . | .
O=C(O)c1ccc(N/N=C/c2ccc(-c3cccc(Cl)c3)o2)cc1 | -13.7 | 13.3* | -2.3 | -16.6 | . | -8.4 | 2.6 | 9.3
CCCCCCCn1c(=O)c(C(=O)OC)c(N)c2ccccc21 | -18.5 | 1.3 | 11.8 | -1.8 | . | 36.4 | . | .
Cc1cccc(NC(=O)c2cn(-c3ccccc3)nc2-c2ccccc2)c1 | -25.4 | 0.8 | 2.9 | 8.8 | -0.3 | 14.5 | . | .
COc1ccc(C(=O)c2no[n+]([O-])c2C(=O)c2ccc(OC)cc2)cc1 | -4.2 | 2.9 | 13.6 | -7.8 | 0.0 | 1.8 | . | .
Cc1cc(C(C)(C)C)cc(S(=O)(=O)Nc2ccc(O)c(C(=O)O)c2)c1C | -3.1 | -0.8 | 1.7 | . | 0.3 | 0.3 | . | .
Cc1c(C)c2cc(Cl)c(O)c(CN3CCN(C)CC3)c2oc1=O | -2.5 | 15.3* | -18.3 | . | -0.3 | -3.1 | -1.4 | -5.0
CC(C(=O)NC1CCCCCC1)c1ccc([N+](=O)[O-])cc1 (stereo unspecified) | . | . | -5.7 | . | . | 3.3 | . | .
O=C(NCc1cccnc1)c1ccc(-c2ccc(Cl)cc2)o1 | -10.5 | -0.5 | -9.7 | -12.6 | -0.1 | 1.0 | . | .
Cc1cccc2c(N=NC(=O)C(C)n3cnc4ccccc4c3=O)c(O)[nH]c12 (stereo unspecified) | . | . | 11.9 | . | . | 17.4 | . | .
O=C(N/C(=C/c1ccc(Br)cc1)C(=O)N1CCCC1)c1cccs1 | -2.5 | 12.8* | 10.0 | -8.6 | -0.5 | 45.2 | -2.0 | -1.4
CCN(c1ccccc1)S(=O)(=O)c1cc([N+](=O)[O-])ccc1N | -8.1 | 17.0* | 3.3 | -2.3 | -0.1 | 1.8 | 18.9* | -4.7
O=[N+]([O-])c1ccc2c(c1)CNc1ccccc1O2 | -2.1 | 33.1* | 9.2 | 0.5 | 0.2 | 14.0 | -1.7 | 3.1
CC(OC(=O)c1ccc2c(=O)n3c(nc2c1)CCCCC3)C(=O)Nc1ncc(Cl)cc1Cl (stereo unspecified) | -30.7 | 11.4* | -5.0 | 3.0 | -0.1 | 0.1 | -3.0 | 2.8
CCCN(CCC)C(=O)CC(c1ccccc1)c1cc(C)ccc1O (stereo unspecified) | -8.1 | 50.9* | 3.3 | . | 0.1 | 7.9 | -2.0 | 1.8
CC(=O)OCC1(C)CN(c2ccccc2)N(C(=O)c2ccc(C(C)(C)C)cc2)C1=O (stereo unspecified) | 3.1 | 24.8* | 3.0 | -3.2 | -0.1 | -5.9 | -2.4 | -4.9
COc1ccc(-c2nnc(SCc3nnc(-c4cccs4)o3)n2CC2CCCO2)cc1 (stereo unspecified) | -10.8 | 57.1* | -8.3 | -11.6 | 0.0 | -8.0 | -0.8 | 5.5

Screens: PubChem, several laboratories
